# Several values for one entry are separate records, joined by “and”; a condition that tells them apart may be missing. Equal entries are not always repeated. Where two headings read alike, the source gives them in different places.
# Experiments:
# PIM1 = details: n = 1
# PIM2 = details: concentration: 1 μM, replicates: in singlicate; n = 1
# PIM3 = details: n = 1
# PIP5K1A = details: concentration: 1 μM, replicates: in singlicate; n = 1
# PIP5K1C = details: n = 1
# PIP5K2B = details: n = 1
# PIP5K2C = tested on: T1, PIP5K2C; details: n = 1
# T1 construct: gene PIP4K2C
# PKAC-alpha = tested on: T2, PKAC-alpha; details: n = 1
# T2 construct: gene PRKACA
# PKAC-beta = tested on: T3, PKAC-beta; details: n = 1
# T3 construct: gene PRKACB
# PKMYT1 = details: n = 1
# [1] = concentration: 1 μM, replicates: in singlicate
# [2] = concentration: 1 μM,replicates: in singlicate, 1 µM
# 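Also: KINOMEscan kinase panel screen.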
Structure (SMILES),%Inh (PIM1; [1]),%Inh (PIM2),%Inh (PIM3; [1]),%Inh (PIP5K1A),%Inh (PIP5K1C; [1]),%Inh (PIP5K2B; [1]),%Inh (PIP5K2C; [1]),%Inh (PKAC-alpha; [1]),%Inh (PKAC-beta; [1]),%Inh (PKMYT1; [1]),%Inh (PIM1; [2]),%Inh (PIM3; [2]),%Inh (PIP5K1C; [2]),%Inh (PIP5K2B; [2]),%Inh (PIP5K2C; [2]),%Inh (PKAC-alpha; [2]),%Inh (PKAC-beta; [2]),%Inh (PKMYT1; [2])
COc1ccccc1CNC(=O)c1cc(C(=O)c2ccccc2C)c[nH]1 [GSK364507],0%,0%,0%,0%,26%,8%,25%,0%,0%,0%,,,,,,,,
Cc1cccc(-c2nc(-c3ccc(S(C)(=O)=O)cc3)sc2-c2ccnc(NCCc3ccccc3)c2)c1,0%,9%,0%,2%,17%,22%,7%,0%,17%,0%,,,,,,,,
CC(=O)Nc1nc2cnc(Nc3cc(NC(=O)c4cccc(CCC#N)c4)ccc3C)nc2s1,5%,19%,9%,13%,0%,45%,4%,15%,0%,0%,,,,,,,,
Cc1c(O)cccc1Nc1ccnc2ccc(C(F)(F)F)cc12.Cl [GW466413],8%,0%,0%,32%,11%,0%,30%,0%,3%,39%,,,,,,,,
Cc1ccc(NC(=O)Nc2cccc(Cl)c2)cc1-c1ccc(C(=O)Nc2ccncc2)cc1 [GSK1398468],15%,0%,0%,0%,33%,0%,28%,0%,4%,0%,,,,,,,,
COc1ccc(Nc2nccc(NCCNC(=O)Nc3ccccc3F)n2)cc1 [GSK1379901],0%,0%,0%,35%,33%,14%,56%,0%,0%,4%,,,,,,,,
CC(C)(C)c1ccc(C(=O)Nc2cn3cc(Cl)ccc3n2)cc1,0%,13%,0%,0%,44%,0%,48%,8%,0%,0%,,,,,,,,
O=C1NC(=O)C(N2CCc3ccccc32)=C1c1ccccc1Cl [SB-373598],0%,9%,7%,0%,29%,35%,1%,22%,39%,11%,,,,,,,,
Cc1cccc(-c2nc(Nc3cccc(C(N)=O)c3)c3ccccc3n2)n1 [GW876019],3%,9%,4%,12%,50%,0%,50%,0%,36%,32%,,,,,,,,
CSc1nn2c(=O)cc(N3CCOCC3)nc2n1Cc1cccc(C(F)(F)F)c1C [GSK2363608],,0%,,0%,,,,,,,0% and 34%,0% and 27%,30% and 0%,1% and 4%,6% and 8%,50% and 0%,64% and 0%,13% and 19%
Cl.c1ccc(-c2n[nH]cc2-c2ccnc(-c3ccc(CN4CCOCC4)cc3)c2)nc1 [GW776245],13%,13%,15%,0%,27%,30%,0%,10%,13%,0%,,,,,,,,
CN1C(=O)C(Nc2ccc(Cl)c(C(=O)O)c2)=C(c2ccc(Cl)cc2)C1=O [SB-404290],0%,0%,0%,11%,0%,0%,0%,0%,4%,0%,,,,,,,,
CC(C)(C)c1ccc(C(=O)Nc2cn3cc(-c4cccnc4)ccc3n2)cc1,32%,12%,44%,0%,17%,18%,53%,13%,33%,19%,,,,,,,,
Cc1cccc(-c2cc(Nc3ccncc3)c3ccccc3n2)n1 [GSK223675],23%,0%,19%,0%,25%,4%,8%,0%,0%,0%,,,,,,,,
Clc1cc(Cl)cc(Nc2ccnc(Nc3cc(Cl)cc(Cl)c3)n2)c1 [GSK175726],20%,0%,0%,9%,39%,7%,26%,10%,0%,8%,,,,,,,,
COc1ccc2nc(-c3cccc(C)n3)nc(Nc3ccncc3)c2c1 [GSK204919],0%,0%,0%,4%,28%,0%,0%,3%,0%,1%,,,,,,,,

Structure (SMILES),%Inh (PIM1; [1]),%Inh (PIM2),%Inh (PIM3; [1]),%Inh (PIP5K1A),%Inh (PIP5K1C; [1]),%Inh (PIP5K2B; [1]),%Inh (PIP5K2C; [1]),%Inh (PKAC-alpha; [1]),%Inh (PKAC-beta; [1]),%Inh (PKMYT1; [1]),%Inh (PIM1; [2]),%Inh (PIM3; [2]),%Inh (PIP5K1C; [2]),%Inh (PIP5K2B; [2]),%Inh (PIP5K2C; [2]),%Inh (PKAC-alpha; [2]),%Inh (PKAC-beta; [2]),%Inh (PKMYT1; [2])
COc1ccc(CNC(=O)NC2CCN(c3ccnc(Nc4cc(OC)c(OC)c(OC)c4)n3)C2)cc1 (stereo not shown) [GSK1379748],7%,0%,0%,36%,73%,7%,87%,0%,0%,3%,,,,,,,,
CS(=O)(=O)c1ccc(-c2nc3n(c2-c2ccncc2)CCC3)cc1 [SKF-105942],0%,0%,0%,4%,13%,21%,7%,0%,0%,0%,,,,,,,,
Cc1cc(-c2ccc3c(c2)CC[C@@H](N[C@@H](C)c2ccccc2)C3)cnc1N.Cl [GW412617],11%,0%,0%,0%,34%,14%,0%,0%,9%,0%,,,,,,,,
O=C(Nc1n[nH]c2nc(-c3nccs3)c(Br)cc12)C1CC1 [SB-742251],0%,0%,0%,7%,67%,23%,27%,0%,0%,3%,,,,,,,,
NC(=O)c1nnc2ccccc2c1N,1%,0%,0%,0%,38%,0%,13%,13%,16%,15%,,,,,,,,
CCn1c(-c2ccccn2)nc2cnccc21 [SB-736398],0%,0%,0%,6%,34%,7%,32%,92.9%,6%,0%,,,,,,,,
O=C(Nc1ccccc1)Nc1cccc(Oc2ccc3nccn3n2)c1,0%,2%,0%,9%,49%,15%,48%,48%,70%,0%,,,,,,,,
Cc1ccc(C(=O)Nc2ccc(Nc3ccnc4cc(-c5ccccn5)ccc34)cc2O)cc1.Cl [GW440146],16%,0%,12%,35%,0%,11%,31%,0%,8%,0%,,,,,,,,
O=S(=O)(c1ccc(-c2ccnc3[nH]ccc23)cc1)N1CCCC1 [GSK846226],13%,0%,8%,37%,19%,0%,0%,81%,71%,0%,,,,,,,,
Nc1ncnc2[nH]c(-c3ccccc3)nc12 [AH5015],0%,0%,21%,0%,29%,0%,21%,1%,7%,0%,,,,,,,,
Fc1cc(Cl)ccc1Nc1ccnc2cc(I)ccc12 [GW551191],22%,0%,6%,0%,30%,0%,10%,0%,0%,1%,,,,,,,,
Fc1cc(Cl)ccc1Nc1ccnc2cc(-c3ccc(CN4CCCCC4)o3)ccc12 [GW560116],13%,0%,0%,0%,57%,5%,71%,100%,0%,0%,,,,,,,,
COc1cc2nccc(Nc3ccc(NC(=O)c4ccc(C)cc4)c(O)c3)c2cc1OC.Cl [GW440132],0%,0%,0%,0%,50%,0%,4%,12%,0%,4%,,,,,,,,
Cc1ccc(NC(=O)Nc2cc(C(C)(C)C)nn2-c2ccccc2)cc1 [GSK1014915],0%,0%,0%,0%,29%,12%,3%,0%,0%,14%,,,,,,,,
CCCc1ccc(S(=O)(=O)NC2CCN(c3ccnc(Nc4ccc(F)cc4)n3)C2)cc1 (stereo not shown) [GSK1379715],0%,0%,0%,19%,42%,10%,47%,81%,0%,12%,,,,,,,,

# From paper PMC5540273 (PLoS ONE, 2017)
